Inconclusive results are not listed. Values without a mark were called inactive. Calls of active or inactive are those of the source. Calls come from the whole dose curve; as a rule, active = well fitted activation curve with a large enough effect in the signal ratio in the repeat runs (not every such curve was filed as active); inconclusive = weak or mixed curves; inactive = flat fitted curve, though single readings scatter; the % refers to the signal ratio.
assay: qHTS assay to identify small molecule agonists of the TGF-beta/Smad signaling pathway (AID 1346859); conditions: SBE-bla HEK293T, TGF-beta/Smad beta-lactamase reporter, 5 h; series mostly up to 76.8 µM; activation: at the top concentration
Excerpt: U.S. Tox21 Program National Center for Advancing Translational Sciences [NCATS] NIH Chemical Genomics Center [NCGC] U.S. Environmental Protection Agency [EPA] National Institutes of Environmental Health Sciences [NIEHS] National Toxicology Program [NTP] U.S. Food and Drug Administration [FDA] Tox21 Assay Overview: Transforming growth factor beta (TGF-beta) superfamily consists of a large number of structurally related dimeric proteins that act as hormones or local mediators in regulating a wide range of biological functions. This superfamily includes TGF-betas themselves, the bone morphogenetic proteins (BMPs) and the activins. These ligands induce oligomerization of serine/threonine receptor kinases and phosphorylate the cytoplasmic signaling molecules of Smad protein family. CellSensor SBE-bla HEK 293T cell line (Life Technologies, Carlsbad, CA), responsive to TGF-beta was used to screen Tox21 10K compound library for identification of agonists/antagonists of the Smad signaling pathway. This cell line contains a beta-lactamase reporter gene under control of the Smad binding element (SBE) stably integrated into HEK 293T cells.
Tox21 Assay Protocol Summary: SBE-bla HEK 293T cells were dispensed at 4,000/well in 6 uL of assay medium into black wall/clear-bottom 1536-well plates using a Multidrop Combi (ThermoFisher Scientific, Waltham, MA) dispenser. After the assay plates were incubated at 37 C and 5% CO2 for an overnight, 23 nL of compounds dissolved in DMSO, positive controls or DMSO only was transferred to the assay plate by a Pintool station (Kalypsys, San Diego, CA). The assay plates were incubated at 37 C and 5% CO2 for 5 hr. One uL of LiveBLAzer B/G FRET substrate (Life Technologies) was added using a Flying Reagent Dispenser (Aurora Discovery, San Diego, CA) and the plates were incubated at room temperature for 2 hr. Fluorescence intensity (405 nm excitation, 460 nm and 530 nm emissions) was measured using an Envision plate reader (PerkinElmer, Shelton, CT).
% is set by controls: 0 for no effect and ±100 for the full control effect.

| Compound | outcome | activation |
| --- | --- | --- |
| C=CC(C)(CCC=C(C)C)OC(C)=O (stereo not given) | inactive | – |
| C=C(C)C1CC=C(C)CC1 (stereo not given) | inactive | – |
| CNCCCC12CCC(c3ccccc31)c1ccccc12 | inactive | – |
| CCCCOCCOCCO | inactive | – |
| C#C[C@]1(O)CC[C@H]2[C@@H]3CCC4=Cc5oncc5C[C@]4(C)[C@H]3CC[C@@]21C | – | 0.395% [at 35.3 µM] |
| O=Cc1ccccc1O | inactive | – |
| COc1c(Cl)c(Cl)c(Cl)c(Cl)c1Cl | inactive | – |
| Nc1ccc(S(=O)(=O)Nc2cnc3ccccc3n2)cc1 | inactive | – |
| CC(C)OC(=O)C(C)(C)Oc1ccc(C(=O)c2ccc(Cl)cc2)cc1 | inactive | – |
| O=C(O)c1ccccc1Nc1cccc(C(F)(F)F)c1 | inactive | – |
| COc1ccccc1/C=C/C=O | inactive | – |
| Cc1ncc[nH]1 | inactive | – |
| COC(=O)Nc1nc2ccc(S(=O)c3ccccc3)cc2[nH]1 (stereo not given) | inactive | – |
| Nc1ncn([C@@H]2O[C@H](CO)[C@@H](O)[C@H]2O)c(=O)n1 | inactive | – |
| CC(C)OC=O | inactive | – |
| CC(CCC(=O)O)(c1ccc(O)cc1)c1ccc(O)cc1 | inactive | – |
| Cc1ccc(C)c(O)c1C | inactive | – |
| c1ccc2cc(Nc3ccc(Nc4ccc5ccccc5c4)cc3)ccc2c1 | inactive | – |
| C=C(C)C(=O)OCCOC(=O)C(=C)C | inactive | – |
| O=C(OCc1ccccc1)c1ccccc1O | inactive | – |

| Compound | outcome | activation |
| --- | --- | --- |
| Nc1ccc(Nc2ccccc2)cc1 | inactive | – |
| c1cc(-c2ccncc2)ccn1 | inactive | – |
| O=C(Nc1ccc(Cl)cc1)Nc1ccc(Cl)c(Cl)c1 | inactive | – |
| CCCCC(CC)COP(=O)(OCC(CC)CCCC)OCC(CC)CCCC (stereo not given) | inactive | – |
| CC1=CC2C3CC(C=C3C)C2C1 (stereo not given) | inactive | – |
| O=C(/C=C/c1ccccc1)OCc1ccccc1 | inactive | – |
| CC(=O)C1(C)CC2=C(CCCC2(C)C)CC1C (stereo not given) | inactive | – |
| C[Si](C)(C)O[Si](C)(C)C | inactive | – |
| CCCCc1oc2ccccc2c1C(=O)c1cc(I)c(OCCN(CC)CC)c(I)c1 | – | -6.06% [at 35.3 µM] |
| CCCC(=O)O | – | -2.34% |
| CC(C)=CCCC(C)CCO (stereo not given) | inactive | – |
| COC(=O)CCC(=O)OC | inactive | – |
| COC(C)COC(C)COC(C)CO (stereo not given) | inactive | – |
| Cc1c(C(N)=O)cc([N+](=O)[O-])cc1[N+](=O)[O-] | inactive | – |
| Cn1cnc([N+](=O)[O-])c1Sc1ncnc2nc[nH]c12 | inactive | – |
| O=[N+]([O-])c1ccc2c(c1)Cc1ccccc1-2 | inactive | – |
| NC=O | inactive | – |
| CC(C)OB(OC(C)C)OC(C)C | inactive | – |
| COC(=O)c1ccccc1 | inactive | – |
| O=CCc1ccccc1 | inactive | – |
